Rab9 prom act – activators of Rab9 promoter; Huh7 Rab9 promoter-luciferase reporter, luminescence, 24 h; Potency, µM (doses to about 9.22 µM), without a hit: top-dose activation, negative = inhibition, usual class: activators; 2.8% of 320,000 active; also: % of control where 0% means no effect; nearly all actives have a fitted effect of over 60% in size
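Luciferase signal after 10 min detection reagent at ambient indicates Rab9 promoter upregulation; stably transfected Huh7 cells were treated 24 h with compound in DMSO at 37 °C, 5% CO2.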
FLuc modulator – counter-screen for miR-21 project: firefly luciferase inhibitors or activators. P08659. purified FLuc, Km substrates, luminescence inhibition. Potency, µM (doses to about 57.5 µM), for the others: top-dose activity change, negative = inhibition, usual class: inhibitors. 6.9% of 360,000 active;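 also: plate controls were vehicle for no effect and reference inhibitor for full effect; nearly all actives have a fitted effect of over 55% in size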
Target sequence (P08659 whole entry, looked up): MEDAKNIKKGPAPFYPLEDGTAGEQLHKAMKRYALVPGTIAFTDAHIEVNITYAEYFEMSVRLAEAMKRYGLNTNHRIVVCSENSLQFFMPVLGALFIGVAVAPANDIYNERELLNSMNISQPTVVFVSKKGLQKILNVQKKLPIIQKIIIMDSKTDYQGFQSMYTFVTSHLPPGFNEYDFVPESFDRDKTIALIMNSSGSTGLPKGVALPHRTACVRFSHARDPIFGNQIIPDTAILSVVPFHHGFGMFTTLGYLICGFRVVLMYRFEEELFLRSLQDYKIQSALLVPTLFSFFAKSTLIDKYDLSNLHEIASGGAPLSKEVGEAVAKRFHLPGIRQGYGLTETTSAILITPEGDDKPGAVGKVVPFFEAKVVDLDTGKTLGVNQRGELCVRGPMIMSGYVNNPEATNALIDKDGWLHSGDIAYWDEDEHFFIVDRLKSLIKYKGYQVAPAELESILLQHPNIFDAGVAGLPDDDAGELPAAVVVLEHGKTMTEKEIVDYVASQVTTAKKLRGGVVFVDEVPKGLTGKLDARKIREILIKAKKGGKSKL
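Purified P. pyralis luciferase, 10 nM final, with Km-level 10 uM D-luciferin and 10 uM ATP in 50 mM Tris acetate pH 7.5, 10 mM Mg acetate, 0.01% Tween-20, 0.05% BSA; 6-point qHTS titration about 60 µM downward; luminescence read.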
SMN2 splice up – increases expression of the SMN2 splice variant. 2.8% of 210,000 active. Potency, µM (titrated, usually from 46.1 µM), inactives show top-dose activity change, positive = activation, actives largely listed as activators. HEK293 SMN2-luciferase splicing reporter, luminescence, 30-36 h. AID 1458; also: % of control where 0% means no effect; nearly all actives have a fitted effect of over 55% in size
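HEK293 cells carry an SMN2 […]–luciferase reporter in which exon 7 inclusion puts luciferase in frame. Cells were plated 10-12 h before compound addition, then incubated 30-36 h at 37C. ONE-Glo luminescence was read; sodium butyrate at 4.5 mM final served as control.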
p53 reactivation – re-activators of mutant p53 | H1299 p53-A138V BP100-luciferase reporter, luminescence, 24 h | Potency, µM (top dose mostly 92.2 µM), for inactives: at the highest dose activity change, positive = activation, hits mostly activators | 0.063% of 320,000 active; also: % of control where 0% means no effect; nearly all actives have a fitted effect of over 45% in size
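H1299 (p53-null), stable ts p53-A138V + BP100-Luc; 1000 cells/well, Opti-MEM/10% FBS; cpd 4 pt, 1:5; 24 h, 37 deg C, 5% CO2; detection reagent 10 min RT; luminescence.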
ELG1 genotoxic – genotoxicity induction in ELG1-luciferase HEK293T cells | HEK293T ELG1-luciferase reporter, luminescence, 16 h | Potency, µM (titrated, usually from 46 µM), for inactives: at the top dose activity change, positive = activation, usual class: activators | 1.3% of 330,000 active | AID 504466; also: % of control where 0% means no effect; nearly all actives have a fitted effect of over 60% in size
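HEK293T cells expressing luciferase-tagged ELG1 were treated with compound or DMSO for 16 hr at 37°C. Luciferase activity was then read after 30 min with ONE-Glo at room temperature; rising signal flags genetic stress.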
NPC1 prom act – activators of NPC1 promoter | 2.4% of 320,000 active | Huh7 NPC1 promoter luciferase reporter, 24 h | Potency, µM (doses to about 9.22 µM), for the others: at the highest dose activation, actives largely listed as activators | AID 485313; also: % of control where 0% means no effect; nearly all actives have a fitted effect of over 60% in size
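In 1536-well qHTS, Huh7 cells harboring an NPC1 promoter–luciferase construct received compound for 24 h; activation was quantified by luminescence following luciferase reagent addition.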
Active calls of the source: *; ? = inconclusive; . = no result given; [ ] = another dose, or the depositor's remark. This is a sample that favours compounds with a hit; in the whole collection about 7.3% have one here. Calls follow the shape of the dose curve; as a rule, active = well fitted curve in the direction sought with a large enough effect; inconclusive = small, poorly fitted or top-dose-only effect, or another doubt; inactive = no such curve, though single readings can be large; an effect the other way counts as inactive or inconclusive. Potency is read from the fitted curve at half-maximal effect.

SMILES | Rab9 prom act | FLuc modulator | SMN2 splice up | p53 reactivation | ELG1 genotoxic | NPC1 prom act
O=C(O)CC[C@]1(C(=O)O)CCC(=O)c2ccccc21 | . | . | 2%[9.22 µM] | . | . | .
Cc1ccc(C(=O)NCCCc2ccccc2)c(C)c1 | 3.5µM* | 8.5µM* | 13µM* | 18% | 16µM* | 1.4µM*
CCOc1ccc(NC(=O)c2cnsn2)cc1 | 0.56µM* | 6µM* | ? | 2% | 1.5µM* | 1.4µM*
Cc1cc(/C=N/NC(=O)c2cccc(F)c2)c(C)n1-c1ccccc1 | 1.6µM* | 1.2µM* | 27% | ? | ? | 3.2µM*
COC(=O)CCC(=O)OC1(C)C(=O)C=C2C=C(CCCNC(=O)OC(C)(C)C)OC=C2C1=O (configuration not stated) | . | . | 4% | . | . | .
Cc1ccc(NC(=O)c2sc3nc(C)cc(C)c3c2N)cc1 | 0.56µM* | 1.2µM* | . | ? | ? | 0.56µM*
COc1ccc(C2C(=O)N(C3CCCCCC3)CC(=O)N2Cc2ccc(C)cc2)cc1 (configuration not stated) | . | 6% | . | . | . | .
CC(C(=O)Nc1ccc(S(=O)(=O)N2CCCC2)cc1)N1CCCC(C(N)=O)C1 (configuration not stated) | -7% | 5% | . | -7% | -2% | 0%
CCC(C)c1ccc(NC(=O)c2cccnc2)cc1 (configuration not stated) | 2.5µM* | 12µM* | 13µM* | -4% | ? | 2.8µM*
CC(C)c1ccc(/C=C2\SC(=O)N(CC(=O)NC3CCS(=O)(=O)C3)C2=O)cc1 (configuration not stated) | ? | 1.1µM* | . | 12% | 9% | 4µM*
CC(C)(C)C(=O)Cn1c(=O)n(CCCCCC(=O)NCc2ccc3c(c2)OCO3)c(=O)c2sccc21 | . | -16% | -14% | . | . | .
CCCOc1ccc(C(CC(=O)O)NC(=O)c2sc3ccccc3c2Cl)cc1 (configuration not stated) | 20% | 15µM* | . | 1% | 2% | -1%
CCC(C(=O)NC1CCCC1)N(C(=O)c1snc(C(N)=O)c1N)c1ccc(C)cc1C (configuration not stated) | -2% | 3% | . | -9% | 9% | -6%
CCN1CCN(c2c(Cl)cccc2NC(=O)c2ccc([N+](=O)[O-])cc2)CC1 | -1% | 1% | -18% | -1% | -3% | 1%
O=C(Nc1ccc2[nH]c(=S)sc2c1)Nc1ccccc1F | 0.13µM* | 21µM* | . | ? | 0.58µM* | 0.11µM*
COc1cccc(CN(C)C(=O)c2ccc(COc3ccc(Cl)cc3)cc2)c1OC | 29% | 13µM* | . | 19% | ? | ?
Nc1c(C(=O)c2ccc(Br)cc2)oc2ccccc12 | 30% | -4% | ? | ? | 8% | 28%
CC(=O)Nc1ccc(OC(=O)c2cccs2)cc1 | 0% | ? | 28% | 12% | -1% | 1%
COc1ccc(/C=N/N=C2/CC(C)(C)Cc3n[nH]c(=O)cc32)cc1 | 2% | -6% | 2% | 0% | 2% | -1%
O=C(O)c1ccc2c(c1)C(=O)N([C@H](Cc1ccc3ccccc3c1)C(=O)O)C2=O | 3% | 3% | . | . | . | -2%
Cc1ccc2nc(NC(=O)c3ccc(-c4nc5ccccc5s4)s3)sc2c1 | -4% | 13µM* | 15% | ? | 16µM* | -2%
Cc1ccc(CN2CCN(C3CCNCC3)C(=O)C2=O)cc1 | . | 2% | . | . | . | .
Cc1ccc(OCCCCn2c(CO)nc3ccccc32)cc1 | -12% | -9% | -34% | -4% | -3% | -4%
O=C(O)c1ccccc1NS(=O)(=O)c1cccc(-n2sc3ccccc3c2=O)c1 | 0% | 11µM* | . | 18% | -8% | 1%
Cn1c2ccccc2c(=O)c2ccc(C#CC3(N)CCCCC3)cc21 | 2µM* | 6.7µM* | . | . | 7.3µM* | 4µM*
Cc1cc(C)n2nc(C(=O)NCCc3ccccc3)nc2n1 | 22% | ? | 26% | 8% | 23µM* | ?
CCN(CC)C(=O)c1cccc2c1C(=O)c1ccccc1-2 | -6% | 3% | 4% | 0% | -2% | -1%
